PubChem BioAssay (EPA / NIEHS)
Results filed as inconclusive are left out. The source made the active and inactive calls. The calls were made as follows, unless noted: active = hit-call score of the fitted dose curve at least 0.9, where 1 is the maximum; inactive = score below 0.9.

Tests used:
[1] = ATG_NF_kB_CIS: Attagene CIS-FACTORIAL HepG2 Assay for human Nuclear Factor Kappa B (NF-kB) (AID 2282991); conditions: HepG2 Attagene cis-factorial NF-kB reporter mRNA; actives raise or lower the signal
Procedure, shortened: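 HepG2 cells transfected with cis-promoter-driven reporter units, so endogenous transcription factor activity is measured. Reporter mRNA quantified 24 h after dosing by RT-PCR and capillary electrophoresis, with bidirectional fitting against DMSO.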

[2] = ATG_NRF2_ARE_CIS: Attagene CIS-FACTORIAL HepG2 Assay for human Nuclear Factor Erythroid 2 Related Factor 2 (NFR2) response to Antioxidant Response Elements (ARE) (AID 2282992); conditions: HepG2 Attagene ARE/NRF2 reporter, transcription factor activity; actives raise or lower the signal;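 as to AC50: reporter mRNA level measured by RT-PCR and capillary electrophoresis fluorescence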
Procedure, shortened: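 Fluorescence intensity of reporter-specific cDNA fragments, separated by capillary electrophoresis, reflects mRNA induction in transfected HepG2 cells at 24 h. Activity is fitted bidirectionally, DMSO serving as baseline.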

[3] = ATG_Oct_MLP_CIS: Attagene CIS-FACTORIAL HepG2 Assay for human Octamer-Binding Transcription Factor (Oct) (AID 2282993); conditions: HepG2 Attagene cis-factorial Oct reporter, mRNA; actives raise or lower the signal
Procedure, shortened: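 Using HepG2 cells bearing transfected cis-reporter constructs, mRNA induction was read after 24 h by fluorescent RT-PCR and capillary electrophoresis, with DMSO defining baseline for gain- or loss-of-signal fits.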

[4] = target: Cellular tumor antigen p53 (Homo sapiens) (UniProt P04637); experiment: ATG_p53_CIS: Attagene CIS-FACTORIAL HepG2 Assay for human p53 Transcription Factor (AID 2282994); conditions: HepG2 p53 cis-element reporter, Attagene mRNA; actives raise or lower the signal
Procedure, shortened: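 Transiently transfected HepG2 (multiple cis reporter transcription units); exposure 24 h; reporter RNA via RT-PCR, 6-FAM extension, 2 h HpaI digest at 37 C, CE detection; DMSO baseline.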

[5] = target: human Peroxisome Proliferator-activated Receptor delta (PPARd), PPARD (gene 5467) (UniProt Q03181); experiment: ATG_PPARd_TRANS: Attagene TRANS-FACTORIAL HepG2 Assay for human Peroxisome Proliferator-activated Receptor delta (PPARd) (AID 2283002; active = hit-call score of the fitted dose curve at least 0.9, where 1 is the maximum)
Procedure, shortened: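 Cell-based TRANS reporter: HepG2, transient MRTU transfection, 24 h exposure. Readout = reporter mRNA (RT-PCR/CE, 6-FAM). Gain-of-signal fit vs DMSO control.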

[6] = target: human Peroxisome Proliferator-activated Receptor alpha (PPARa), PPARA (gene 5465) (UniProt Q07869); experiment: ATG_PPARa_TRANS: Attagene TRANS-FACTORIAL HepG2 Assay for human Peroxisome Proliferator-activated Receptor alpha (PPARa) (AID 2283001; active = hit-call score of the fitted dose curve at least 0.9, where 1 is the maximum;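 as to AC50: potency for gain of reporter signal over DMSO so agonist or activator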)
Procedure, shortened: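 Reporter transcripts quantified by RT-PCR plus capillary electrophoresis after 24 h treatment, fitted upward relative to DMSO. Cells: human HepG2 transiently carrying multiple GAL4-UAS reporter units driven by NR-Gal4 chimeras.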

Measured: AC50

Sequence of Cellular tumor antigen p53 (Homo sapiens) (P04637 whole entry, looked up): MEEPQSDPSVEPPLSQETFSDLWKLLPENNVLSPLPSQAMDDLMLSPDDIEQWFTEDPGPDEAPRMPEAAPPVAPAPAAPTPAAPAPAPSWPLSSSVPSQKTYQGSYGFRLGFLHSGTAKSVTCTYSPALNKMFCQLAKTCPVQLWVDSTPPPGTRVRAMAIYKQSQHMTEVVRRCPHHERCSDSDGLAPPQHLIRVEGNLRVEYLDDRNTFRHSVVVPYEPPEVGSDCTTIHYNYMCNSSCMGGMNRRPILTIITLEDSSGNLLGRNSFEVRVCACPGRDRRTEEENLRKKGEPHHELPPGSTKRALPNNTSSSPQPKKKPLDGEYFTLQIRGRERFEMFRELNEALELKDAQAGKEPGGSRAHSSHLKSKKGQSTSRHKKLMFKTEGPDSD
Sequence of human Peroxisome Proliferator-activated Receptor delta (PPARd), PPARD (gene 5467) (Q03181 whole entry, looked up): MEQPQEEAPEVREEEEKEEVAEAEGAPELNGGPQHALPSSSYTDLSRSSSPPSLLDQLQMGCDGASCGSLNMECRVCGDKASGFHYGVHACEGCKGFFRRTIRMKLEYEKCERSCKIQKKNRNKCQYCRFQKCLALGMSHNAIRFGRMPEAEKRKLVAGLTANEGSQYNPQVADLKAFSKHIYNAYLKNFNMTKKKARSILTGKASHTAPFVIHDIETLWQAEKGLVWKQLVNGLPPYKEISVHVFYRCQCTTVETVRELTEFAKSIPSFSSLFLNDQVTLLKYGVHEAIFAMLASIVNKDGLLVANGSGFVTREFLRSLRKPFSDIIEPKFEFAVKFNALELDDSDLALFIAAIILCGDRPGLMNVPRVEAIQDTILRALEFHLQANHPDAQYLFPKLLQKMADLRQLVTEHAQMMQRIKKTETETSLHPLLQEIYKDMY
Sequence of human Peroxisome Proliferator-activated Receptor alpha (PPARa), PPARA (gene 5465) (Q07869 whole entry, looked up, the tested form may be a part): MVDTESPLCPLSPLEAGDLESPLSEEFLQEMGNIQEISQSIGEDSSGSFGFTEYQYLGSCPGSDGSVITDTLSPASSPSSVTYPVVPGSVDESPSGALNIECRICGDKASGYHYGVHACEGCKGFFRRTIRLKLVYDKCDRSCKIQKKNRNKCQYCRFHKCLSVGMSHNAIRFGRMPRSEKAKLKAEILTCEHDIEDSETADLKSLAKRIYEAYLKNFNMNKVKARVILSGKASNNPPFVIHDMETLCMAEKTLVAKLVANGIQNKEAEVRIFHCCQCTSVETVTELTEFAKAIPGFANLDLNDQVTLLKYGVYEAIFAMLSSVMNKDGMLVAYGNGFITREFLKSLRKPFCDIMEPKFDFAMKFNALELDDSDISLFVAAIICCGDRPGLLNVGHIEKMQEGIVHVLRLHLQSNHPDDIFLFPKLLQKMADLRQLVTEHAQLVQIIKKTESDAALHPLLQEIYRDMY

C=CC(=O)OCC(COC(=O)C=C)(COC(=O)C=C)COC(=O)C=C
active: [1] 1.96 µM | [3] 8.16 µM | [4] 8.93 µM
inactive: [2] | [5]

O=S1(=O)OC(c2cc(Br)c(O)c(Br)c2)(c2cc(Br)c(O)c(Br)c2)c2ccccc21
active: [1] 93 µM | [2] 60.1 µM | [4] 126 µM
inactive: [3] | [6] | [5]

O=C(Nc1ccc(Br)cc1)c1cc(Br)cc(Br)c1O
active: [2] 2.91 µM | [3] 5.3 µM | [4] 100 µM | [6] 4.97 µM
inactive: [1] | [5]

Clc1cc(C(Cl)(Cl)Cl)cnc1Cl
active: [1] 8.56 µM | [3] 15.6 µM | [4] 14.7 µM
inactive: [2] | [6] | [5]

Nc1ccc(Br)cc1
inactive: all assays above

CCCCCCCCCCCCCCC(Br)C(=O)O (stereo not given)
inactive: [4]
active: [1] 50.4 µM | [2] 30.1 µM | [3] 161 µM | [6] 1.44 µM | [5] 7.74 µM

COCCl
inactive: all assays above

C[CH2][Hg][S]c1ccccc1C(=O)O
active: [2] 0.3 µM | [3] 2.87 µM
inactive: all other assays above

Cc1cc(-c2cc(C)c(N)c(C)c2)cc(C)c1N
active: [4] 80.2 µM
not listed: [6]
inactive: all other assays above

COc1ccc([N+](=O)[O-])cc1O
inactive: all assays above

BrCc1ccc(Br)cc1
not listed: [6]
inactive: all other assays above

COC(F)(C(F)(F)C(F)(F)F)C(F)(C(F)(F)F)C(F)(F)F (stereo not given)
not listed: [6]
inactive: all other assays above

c1csc(-c2ccc(-c3cccs3)s2)c1
active: [2] 1.22 µM | [3] 1.62 µM
inactive: all other assays above

O=C1c2ccccc2C(=O)C1C(=O)C(c1ccccc1)c1ccc(Cl)cc1 (stereo not given)
inactive: [4] | [5]
active: [1] 26.3 µM | [2] 3.96 µM | [3] 6.7 µM

Nc1ccc(-c2ccccc2)cc1
active: [2] 32 µM
inactive: all other assays above
